Rce1 inh: yeast Rce1p protease inhibitors, primary screen, biochemical, fluorescence, cell-free homogeneous. CAAX prenyl protease 2 (Saccharomyces cerevisiae (strain ATCC 204508 / S288c)), Q03530. yeast membranes, quenched prenylated peptide cleavage fluorescence. calls only. 290,000 compounds, 0.27% hits;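 active = fall in fluorescence gain of 50% or more versus controls, with final raw signal at or below 3038400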
Target sequence (Q03530 whole entry, looked up): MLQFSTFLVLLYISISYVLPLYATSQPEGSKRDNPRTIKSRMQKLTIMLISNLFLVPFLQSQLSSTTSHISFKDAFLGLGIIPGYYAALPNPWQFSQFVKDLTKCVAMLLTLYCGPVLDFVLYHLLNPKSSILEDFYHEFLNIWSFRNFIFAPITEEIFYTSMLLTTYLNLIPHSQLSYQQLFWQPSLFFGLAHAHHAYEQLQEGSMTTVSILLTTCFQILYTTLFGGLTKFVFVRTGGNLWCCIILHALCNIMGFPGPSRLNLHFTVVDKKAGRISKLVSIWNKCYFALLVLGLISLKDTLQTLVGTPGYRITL
TIM10 inh: growth inhibitors of isogenic TIM10 control yeast, primary screen, counter-screen for tim10-1 yeast inhibitor project, luminescence, uHTS; AID 463195, 2010; inhibition, % at 10 µM; S. cerevisiae TIM10 strain growth, BacTiter-Glo luminescence, 24 h; 330,000 compounds, 1.4% hits;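 active = inhibition of 40% or more at the single tested concentration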;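 note: wild-type TIM10 isogenic control strain grown at permissive 25 °C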
PfHsp90 set2: growth inhibition of PfHsp90-expressing yeast, primary screen, antimalarial PfHsp90 inhibitor project, S. cerevisiae, BacTiter-Glo luminescence, single point, set 2; BacTiter-Glo ATP, 48 h; yeast lacking PDR1 and PDR3 efflux regulators; inhibition, % at 9.4 µM; 310,000 compounds, 0.32% hits; AID 504621, 2011;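 active = every replicate shows inhibition above about 80%, whatever the replicate mean, limit read from the data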
tim10-1 inh: growth inhibitors of tim10-1 mutant yeast, primary screen, luminescence, uHTS; S. cerevisiae tim10-1 ts strain growth, BacTiter-Glo, 24 h; inhibition, % at 20 µM; 330,000 compounds, 2.2% hits; AID 463190, 2010;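 active = inhibition of at least 40%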;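 note: mutant grown at 25 °C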
tim23-1 inh: growth inhibitors of tim23-1 mutant yeast, primary screen, luminescence, uHTS; S. cerevisiae tim23-1 growth, BacTiter-Glo luminescence, 24 h; inhibition, % at 20 µM; 330,000 compounds, 1.3% hits;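 active = growth inhibition of the mutant yeast at or above 50%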;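 note: temperature-sensitive mutant grown at 25 °C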
tim23-1 confirm: tim23-1 mutant yeast growth inhibitors, confirmation, luminescence, single concentration; shares compounds with tim23-1 inh; S. cerevisiae tim23-1 growth, BacTiter-Glo luminescence, 24 h; inhibition, % at 20 µM; 4,400 compounds, 83% hits; AID 463218, 2010;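 active = inhibition above about 39% in either of two replicate wells at 20 µM, limit read from the data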;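 note: temperature-sensitive tim23-1 mutant grown at 25 °C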
Numbers stand for hits. In the library only some 3.7% were active in any assay of this set; here they are far more common.

S=C1NCN(C2CCCCC2)CN1c1ccccc1 was read as Rce1 inh inactive, TIM10 inh inactive, PfHsp90 set2 inactive, tim10-1 inh inactive and tim23-1 inh inactive.
O=[N+]([O-])c1ccc(CSc2ncnc3ccccc23)cc1 was read as Rce1 inh inactive, TIM10 inh inactive, PfHsp90 set2 inactive, tim10-1 inh inactive and tim23-1 inh inactive.
Screening O=C(/C=C/c1ccccc1)NCCc1c[nH]c2ccccc12 returned Rce1 inh inactive, TIM10 inh inactive, PfHsp90 set2 inactive, tim10-1 inh inactive, tim23-1 inh 59 and tim23-1 confirm 60.
For C=CCc1ccc(OCCOCCN(C)C)c(OC)c1 the results were Rce1 inh inactive, TIM10 inh inactive, PfHsp90 set2 inactive, tim10-1 inh inactive and tim23-1 inh inactive.
`O=C1c2ccccc2NC(c2ccc(-c3ccc(C(F)(F)F)cc3)o2)N1O` (stereo not given) gave TIM10 inh inactive, PfHsp90 set2 101.3, tim10-1 inh inactive, tim23-1 inh 65.3 and tim23-1 confirm 59.0.
For Cc1ccc(S(=O)(=O)N2CCCN(S(=O)(=O)c3ccccc3Br)CC2)cc1 the results were TIM10 inh inactive, PfHsp90 set2 inactive, tim10-1 inh inactive, tim23-1 inh 52.2 and tim23-1 confirm inactive.
For Cc1ccc(O)c(CNc2cnc3ccccc3c2)c1 the results were Rce1 inh active, TIM10 inh inactive, PfHsp90 set2 inactive, tim10-1 inh inactive, tim23-1 inh 56.9 and tim23-1 confirm 41.8.
Screening Cc1ccc(C(=O)NC2=NCCS2)cc1Cl returned Rce1 inh inactive, TIM10 inh inactive, PfHsp90 set2 inactive, tim10-1 inh inactive, tim23-1 inh 55 and tim23-1 confirm 47.
CC(C)(C)c1ccc(C(=O)Oc2ccccc2CCC(=O)O)cc1 was read as Rce1 inh inactive, TIM10 inh inactive, tim10-1 inh inactive and tim23-1 inh inactive.
`Cc1ccnc(NC(=O)c2cc([N+](=O)[O-])cc([N+](=O)[O-])c2)c1` gave Rce1 inh inactive, TIM10 inh inactive, PfHsp90 set2 inactive, tim10-1 inh inactive and tim23-1 inh inactive.
For O=C(Cc1cnc2ncnn2c1)N1CCc2c([nH]c3ccccc23)C1c1ccccn1 (stereo not given) the results were Rce1 inh inactive, TIM10 inh inactive, PfHsp90 set2 inactive, tim10-1 inh inactive, tim23-1 inh 59 and tim23-1 confirm inactive.
For O=C(NCC1COc2ccccc2O1)c1ccc(NC(=O)c2ccco2)cc1 (stereo not given) the results were Rce1 inh inactive, TIM10 inh inactive, PfHsp90 set2 inactive, tim10-1 inh inactive, tim23-1 inh 58.4 and tim23-1 confirm 53.3.
CCCC(=O)NC(c1ccc(OC)cc1)c1ccc2cccnc2c1O (stereo not given) was read as Rce1 inh inactive, TIM10 inh inactive, tim10-1 inh inactive and tim23-1 inh inactive.
`COc1ccc2ccccc2c1/C=N\NC(=O)c1ccc(C)s1` gave Rce1 inh inactive, TIM10 inh inactive, PfHsp90 set2 inactive, tim10-1 inh inactive, tim23-1 inh 51 and tim23-1 confirm inactive.
Screening Cc1ccc(NC(=O)COC(=O)c2cc(Cl)ccc2[N+](=O)[O-])c(C)c1 returned Rce1 inh inactive, TIM10 inh inactive, PfHsp90 set2 inactive, tim10-1 inh inactive and tim23-1 inh inactive.
`CC1(C)CC2(CCO1)C(Nc1ccccc1)=NC(=S)N2c1ccccc1` (stereo not given) gave Rce1 inh inactive, TIM10 inh inactive, tim10-1 inh inactive and tim23-1 inh inactive.
For C=CCn1c(SCc2cccc(C#N)c2)nnc1-c1ccccc1O the results were Rce1 inh inactive, TIM10 inh inactive, PfHsp90 set2 inactive, tim10-1 inh inactive and tim23-1 inh inactive.
COc1cc(C(=O)NCCC(=O)NC2CCCCCCC2)cc(OC)c1OC was read as Rce1 inh inactive, TIM10 inh inactive, PfHsp90 set2 inactive, tim10-1 inh inactive, tim23-1 inh 55.7 and tim23-1 confirm inactive.
Screening Cc1cc(C)n(CCN(C)c2nc3nonc3nc2NC2CC2)n1 returned Rce1 inh inactive, TIM10 inh inactive, PfHsp90 set2 inactive, tim10-1 inh inactive and tim23-1 inh inactive.

Screening data (PubChem)
